# Assay results: the supplement of paper PMC12669797
# Values joined by “and” are separate entries in the source; they are usually repeats but may differ in a detail not shown here. Identical values can stand only once. Counter-ions that a name gives are not always drawn. ± gives the standard deviation of the averaged measurements.
# Columns and labels:
# [1] = system: ES2; assay: cell viability relative to DMSO control (MTS) (fraction of DMSO control); higher = more viable cells / less growth inhibition; details: 10 µM; 48 h
# Outline: (§1)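 TOV-21G and ES2 clear cell carcinoma cells were seeded at 5000 cells per well in 96-well plates and grown for 24 h. Cells then received a 367-compound […] library at 10 µM final concentration, with DMSO in control wells. After 48 h, viability was read by MTS assay (CellTiter 96 AQueous One Solution) following the maker's protocol. Cell viability is expressed as a fraction of the DMSO control.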
# [2] = system: TOV-21G; assay: as above; details: 10 µM; 48 h
# Outline: as §1
SMILES,cell viability [1],cell viability [2]
CC(Cc1ccc(O)c(O)c1)C(C)Cc1ccc(O)c(O)c1 (stereo not given) [Nordihydroguaiaretic acid (NDGA)],1,0.865
CC1=C(/C=C/C(C)=C/C=C/C(C)=C/C(=O)O)C(C)(C)CCC1 [tretinoin],1.01,1.51
CC(C)C[C@@H](C=O)NC(=O)[C@H](CC(C)C)NC(=O)[C@H](CC(C)C)NC(=O)OCc1ccccc1,0.298,0.255
C[S+]([O-])c1ccc(-c2nc(-c3ccc(F)cc3)c(-c3ccncc3)[nH]2)cc1 (stereo not given),0.916,0.908
CC(C)C(=O)Nc1ccc([N+](=O)[O-])c(C(F)(F)F)c1 [Flutamide],0.917,1.09
c1cc(CN2CCCNCCNCCCNCC2)ccc1CN1CCCNCCNCCCNCC1 [AMD3100 octahydrochloride],1.4,1.38
Ic1cccc(CSc2nnc(-c3ccncc3)o2)c1 [GSK-3 inhibitor II],1.09,1.19
Cn1nnc2c(C(N)=O)ncn2c1=O [temozolomide],1.2,1.12
Cc1ccc2nc(NCCN)c3ncc(C)n3c2c1,0.489,0.375
CO[C@H]1C[C@@H]2CC[C@@H](C)[C@@](O)(O2)C(=O)C(=O)N2CCCC[C@H]2C(=O)O[C@H]([C@H](C)C[C@@H]2CC[C@@H](OC(=O)C(C)(CO)CO)[C@H](OC)C2)CC(=O)[C@H](C)/C=C(\C)[C@@H](O)[C@@H](OC)C(=O)[C@H](C)C[C@H](C)/C=C/C=C/C=C/1C [temsirolimus],0.824,0.516
NC(=O)c1ccccc1 [Benzamide],0.902,0.989
COc1ccc(CCN(C)CCCC(C#N)(c2ccc(OC)c(OC)c2)C(C)C)cc1OC (stereo not given) [Verapamil],0.953,1.12
CC(C)(C)c1cc(O)ccc1O [t-Butylhydroquinone (BHQ)],0.939,1.11
O=S(=O)(c1cccc2cnccc12)N1CCCNCC1,0.979,1.04
O=Nc1c(-c2c(O)[nH]c3ccccc23)[nH]c2ccccc12 [indirubin-3'-monoxime],0.696,0.491
OC[C@H]1NC[C@H](O)[C@@H](O)[C@@H]1O [Deoxynojirimycin],1.02,1.19
C[n+]1cc2c3c(ccc2c2ccc4cc5c(cc4c21)OCO5)OCO3 [Sanguinarine],0.385,0.253
NC(=O)Nc1sc(-c2ccccc2)cc1C(N)=O [IKK-2 inhibitor VI],0.555,0.476
COc1cc(O)c(CC=C(C)C)c(O)c1C(=O)/C=C/c1ccc(O)cc1 [Xanthohumol],1.07,1.01
CCCCN1C(=O)C2Cc3c([nH]c4ccccc34)C(c3cccc(O)c3)N2C1=O (stereo not given),0.368,0.46
O=C(Nc1cccc(NC(=O)c2cccc(O)c2O)c1)c1cccc(O)c1O,0.614,0.302
CC1(C)CCC(C)(C)c2cc(NC(=O)c3ccc(C(=O)O)cc3)ccc21 [tamibarotene],1.16,1.49
COc1ccc(OC)c2c(=S)c3ccccc3[nH]c12,1.35,1.14
CCOC(=O)C(C)(C)Oc1ccc(Cl)cc1 [Clofibrate],1.35,1.03

SMILES,cell viability [1],cell viability [2]
COc1cc2nc(N3CCCN(C)CC3)nc(NC3CCN(Cc4ccccc4)CC3)c2cc1OC,0.42,0.454
O=C(O)c1cc(NCc2cc(O)ccc2O)ccc1O [Lavendustin C],1.36,1.17
Nc1[nH]nc2nnc(-c3c(-c4ccccc4)nn4ccccc34)cc12 [ERK inhibitor II],0.847,0.734
C[C@H](NC(=O)/C(C#N)=C/c1cccc(Br)n1)c1ccccc1,0.347,0.392
C=CC[C@@H]1/C=C(\C)C[C@H](C)C[C@H](OC)[C@H]2O[C@@](O)(C(=O)C(=O)N3CCCC[C@H]3C(=O)O[C@H](/C(C)=C/[C@@H]3CC[C@@H](O)[C@H](OC)C3)[C@H](C)[C@@H](O)CC1=O)[C@H](C)C[C@@H]2OC,0.941,0.964
NNCCc1ccccc1 [Phenelzine],1.13,1.25
CCCS(=O)(=O)Nc1ccc(F)c(C(=O)c2c[nH]c3ncc(-c4ccc(Cl)cc4)cc23)c1F [Vemurafenib],0.651,0.881
Cc1ccc(NC(=O)c2ccc(CN3CCN(C)CC3)cc2)cc1Nc1nccc(-c2cccnc2)n1 [imatinib mesylate],0.956,1.09
CNC(=O)c1ccc(N2C(=S)N(c3ccc(C#N)c(C(F)(F)F)c3)C(=O)C2(C)C)cc1F,1.14,1.18
Cc1ccc(Nc2nccc(N(C)c3ccc4c(C)n(C)nc4c3)n2)cc1S(N)(=O)=O [pazopanib],0.96,0.864
CS(=O)(=O)CCNCc1ccc(-c2ccc3ncnc(Nc4ccc(OCc5cccc(F)c5)c(Cl)c4)c3c2)o1 [lapatinib],0.482,4.68
CC[C@]1(O)C[C@@H]2CN(CCc3c([nH]c4ccccc34)[C@@](C(=O)OC)(c3cc4c(cc3OC)N(C)[C@H]3[C@@](O)(C(=O)OC)[C@H](OC(C)=O)[C@]5(CC)C=CCN6CC[C@]43[C@@H]65)C2)C1 [Vinblastine sulfate],0.52,0.427
Nc1ncn([C@H]2C[C@H](O)[C@@H](CO)O2)c(=O)n1 [Decitabine],0.757,1.11
O=Nc1c(-c2c(O)[nH]c3cc(Br)ccc23)[nH]c2ccccc12 [GSK-3 inhibitor IX],0.643,0.36
O=C1NC(=O)c2c1c1c3ccccc3[nH]c1n1cncc21 [isogranulatimide],1.12,1.47
NC(=O)c1ccc2nc(-c3ccc(Oc4ccc(Cl)cc4)cc3)[nH]c2c1 [Chk2 inhibitor II],1.23,1.1
Cc1ccc(-c2cn3c4c(sc3n2)CCCC4)cc1 [Pifithrin-a (cyclic)],1.03,1.11
O=c1oc2c(O)c(O)cc3c(=O)oc4c(O)c(O)cc1c4c23 [Ellagic acid],0.827,0.935
COc1cc2/c(=N/c3ccc(Br)cc3F)nc[nH]c2cc1OCC1CCN(C)CC1 [Vandetanib],0.577,0.436
CCC(=C/[C@H](C)C/C=C/C(C)=C/[C@@H](C)C(=O)[C@@H](C)[C@H](O)[C@@H](C)C/C(C)=C/C(=O)O)/C=C/[C@@H]1OC(=O)C=C[C@@H]1C [Leptomycin B*],0.406,0.39
CN(C)CCCCC(=O)Nc1ccc(NC(=S)NC(=O)c2ccc(C(C)(C)C)cc2)cc1 [Tenovin-6],0.406,0.274
OCCn1cc(-c2cnc3nnn(Cc4ccc5ncccc5c4)c3n2)cn1,1.05,1.18
CCCCCCCC(=O)OCCOC(=O)CCCCCCC [Dioctanoylglycol],1.3,0.996
CNC(=O)c1cc(Oc2ccc(NC(=O)Nc3ccc(Cl)c(C(F)(F)F)c3)cc2)ccn1 [sorafenib],0.402,0.604

SMILES,cell viability [1],cell viability [2]
CC[C@H](C)C(=O)O[C@H]1C[C@@H](C)C=C2C=C[C@H](C)[C@H](CC[C@@H]3C[C@@H](O)CC(=O)O3)[C@H]21 [Lovastatin],0.595,0.792
C=CCc1cccc(/C=N/NC(=O)CN2CCN(Cc3ccccc3)CC2)c1O,0.787,0.821
CNC(=N)NCCC[C@H](N)C(=O)O,0.909,0.974
Nc1nc(Nc2ccc(S(N)(=O)=O)cc2)nn1C(=S)Nc1c(F)cccc1F [Cdk1/2 inhibitor III],0.687,0.665
"COc1cccc2c1C(=O)c1c(O)c3c(c(O)c1C2=O)C[C@@](O)(C(C)=O)C[C@@H]3O[C@H]1C[C@H](N)[C@H](O)[C@H](C)O1 [Daunorubicin, HCl]",0.435,0.527
CCCCCCCCCCC1=C(C)C(=O)C(OC)=C(OC)C1=O [Decylubiquinone],1.02,0.981
COC(=O)Nc1nc2cc(C(=O)c3cccs3)ccc2[nH]1 [Nocodazole],0.451,0.464
CCCCOc1cc(CC2CNC(=O)N2)ccc1OC (stereo not given),0.901,0.999
CC(=N)NCc1cccc(CN)c1,1.15,0.992
"CC/C(=C(\c1ccccc1)c1ccc(OCCN(C)C)cc1)c1ccccc1 [Tamoxifen, citrate]",1.34,0.868
COc1cccc(-c2cc(=O)c3ccccc3o2)c1N,0.798 and 0.451,0.852 and 0.84
Nc1cccc(-c2cc3c(Oc4cccc(O)c4)ncnc3[nH]2)c1,0.586,1.03
C/C=C/C=C\C=C/C(O)C(C)C(CCC(C)C1OC(=O)C=CC1C)OP(=O)(O)O (stereo not given) [Cytostatin],0.34,0.344
Oc1ccc(-c2nc(-c3ccc(F)cc3)c(-c3ccncc3)[nH]2)cc1,0.468,0.806
CCCCCCCCCCC[C@@H](C[C@@H]1OC(=O)[C@H]1CCCCCC)OC(=O)[C@H](CC(C)C)NC=O [orlistat],1.08,1.14
COCC[n+]1c2c(n(Cc3cnccn3)c1C)C(=O)c1ccccc1C2=O,0.242,0.291
COc1nccc(-c2c(-c3ccc(F)cc3)ncn2C2CCC(O)CC2)n1 (stereo not given),1.14,1.06
COc1cc2ncnc(Nc3ccc(NC(=O)c4ccccc4)cc3)c2cc1OC [Aurora kinase inhibitor II],1.09,0.688
Cn1cnc2c(NCc3ccccc3)nc(NCCO)nc21 [Olomoucine],1.25 ± 0.25,1.27 ± 0.17
Nc1ncnc2nc(-c3ccc(N4CCOCC4)nc3)cc(-c3cccc(Br)c3)c12,0.795,0.484
NC(=O)c1cccc2cn(-c3ccc([C@@H]4CCCNC4)cc3)nc12 [MK-4827 (Niraparib)],0.61,0.783
"N#CCCc1ccc2c(c1)-c1[nH]c3ccc([N+](=O)[O-])cc3c1CC(=O)N2 [Alsterpaullone, 2-cyanoethyl]",0.893,0.778
